These results are taken from PubChem BioAssay (Tox21).

Results filed as inconclusive are left out. Unmarked numbers belong to inactive results. Activity calls are given as the source filed them. Unless noted, calls come from the whole dose curve; as a rule, active = well fitted curve in the direction sought with a large enough effect in the repeat runs; inconclusive = weak or mixed curves; inactive = no such curve, though single readings can be large; an effect the other way counts as inactive or inconclusive.

A short description of assay [1]: qHTS assay to identify aromatase inhibitors - cell viability counter screen (AID 743084).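 Note: cells stimulated with testosterone during compound exposure; nearly all actives have a fitted effect of over 55% in size.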
Assay [2] deals with Aryl hydrocarbon receptor (Homo sapiens) (UniProt P35869). The experiment in a line: qHTS assay to identify small molecule that activate the aryl hydrocarbon receptor (AhR) signaling pathway (AID 743085).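 For activation: HG2L7.5c1 human HepG2 liver cells with stably integrated DRE-driven firefly reporter; series mostly up to about 70 µM.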 Note: nearly all actives have a fitted effect of over 15% in size. Note: potency is the fitted concentration of half-maximal effect. The gist of the method:
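HepG2 cells stably carrying a 20-DRE firefly luciferase reporter (HG2L7.5c1) treated with compound for 24 hr at 37C. Luciferase read by ONE-Glo luminescence, with CellTiter-Fluor viability read first.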

Assay [3] in a line: qHTS assay to identify small molecule that activate the aryl hydrocarbon receptor (AhR) signaling pathway - cell viability counter screen (AID 743086).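 Note: HepG2 liver cells carrying the AhR DRE luciferase reporter; series mostly up to about 70 µM; nearly all actives have a fitted effect of over 45% in size.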 The essentials:
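HepG2-AhR-luc (HG2L7.5c1) cells, 4000/well, treated 24 h at 37 C with compound; viability measured as CellTiter-Fluor fluorescence after 30 min in the same wells as the luciferase read.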
A general note: Quantitative high-throughput screening tests each substance at several concentrations.

For assay [4], the target named is Peroxisome proliferator-activated receptor gamma (Homo sapiens) (UniProt P37231). The experiment in a line: qHTS assay to identify small molecule agonists of the peroxisome proliferator-activated receptor gamma (PPARg) signaling pathway (AID 743094; active = well fitted activation curve with a large enough effect in the signal ratio in the repeat runs, not every such curve was filed as active; the % refers to the signal ratio). The gist of the method: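 GeneBLAzer PPARg UAS-bla HEK293H cells were plated, rested 5 h, then exposed to compounds for 17 h at 37C. Beta-lactamase activity was read by LiveBLAzer B/G FRET substrate fluorescence after 1 h at room temperature.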
Sequence of Peroxisome proliferator-activated receptor gamma (Homo sapiens) (P37231 whole entry, looked up): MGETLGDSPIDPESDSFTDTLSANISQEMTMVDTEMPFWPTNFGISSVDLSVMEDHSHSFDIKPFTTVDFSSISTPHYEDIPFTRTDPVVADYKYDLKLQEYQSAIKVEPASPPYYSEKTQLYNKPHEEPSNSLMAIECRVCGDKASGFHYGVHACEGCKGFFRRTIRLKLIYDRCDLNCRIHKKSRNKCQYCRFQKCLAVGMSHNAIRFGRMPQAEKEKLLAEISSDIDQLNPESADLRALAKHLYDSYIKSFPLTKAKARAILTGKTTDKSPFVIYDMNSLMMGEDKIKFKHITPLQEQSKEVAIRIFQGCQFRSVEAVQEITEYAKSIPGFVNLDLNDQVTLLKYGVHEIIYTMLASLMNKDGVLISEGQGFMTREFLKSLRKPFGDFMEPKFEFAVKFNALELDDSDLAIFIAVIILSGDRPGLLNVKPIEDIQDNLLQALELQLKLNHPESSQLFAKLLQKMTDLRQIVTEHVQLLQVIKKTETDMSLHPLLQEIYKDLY

A short description of assay [5]: qHTS assay for small molecule agonists of the antioxidant response element (ARE) signaling pathway (AID 743202; active = well fitted activation curve with a large enough effect in the signal ratio in the repeat runs, not every such curve was filed as active; the % refers to the signal ratio; note: potency is the fitted concentration of half-maximal effect). The essentials:
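ARE-bla HepG2 cells (beta-lactamase reporter under the antioxidant response element), plated 5 hours, then exposed to compounds 16 hours at 37 C. LiveBLAzer B/G FRET substrate added for 2 hours at room temperature; fluorescence intensity read.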

The nature of assay [6]: qHTS assay for small molecule agonists of the antioxidant response element (ARE) signaling pathway - cell viability counter screen (AID 743203; calls by dose curve; note: nearly all actives have a fitted effect of over 55% in size; note: potency is the fitted concentration of half-maximal effect). The essentials:
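ARE-bla HepG2 cells were plated, rested 5 h at 37C/5% CO2, then exposed to compounds in DMSO for 16 h. Viability was read as CellTiter-Glo luminescence after 30 min at room temperature, in the same wells as the ARE screen.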

Assay [7] in a line: qHTS assay for small molecule activators of the heat shock response signaling pathway - cell viability counter screen (AID 743209). Note: nearly all actives have a fitted effect of over 50% in size. The gist of the method:
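HSE-bla HeLa cells plated overnight, then exposed to Tox21 compounds (23 nL in DMSO) for 5 h at 37 C. After the bla reporter read, CellTiter-Glo was added in the same wells and luminescence read after 30 min at room temperature.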

The nature of assay [8]: qHTS assay for small molecule activators of the heat shock response signaling pathway (AID 743210; active = well fitted activation curve with a large enough effect in the signal ratio in the repeat runs, with a control signal flat, not every such curve was filed as active; the % refers to the signal ratio; note: series mostly up to about 63 µM). The gist of the method: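 HSE-bla HeLa cells (beta-lactamase reporter under heat shock response elements), plated overnight, then exposed to compounds 5 h at 37 C; LiveBLAzer B/G FRET substrate added, 2.5 h at room temperature, fluorescence intensity read.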
The nature of assay [9]: qHTS assay to identify small molecule antagonists of the peroxisome proliferator-activated receptor gamma (PPARg) signaling pathway - cell viability counter screen (AID 743194). Note: nearly all actives have a fitted effect of over 55% in size. Note: potency is the fitted concentration of half-maximal effect. The essentials: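 Cytotoxicity counter screen in PPARg-bla HEK293H cells, same wells as reporter assay. Compounds plus 50 nM rosiglitazone (final) for 17 h at 37 C, then viability read by CellTiter-Glo luminescence.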

For assay [10], the target named is Peroxisome proliferator-activated receptor gamma (Homo sapiens) (UniProt P37231). Put plainly: qHTS assay to identify small molecule antagonists of the peroxisome proliferator-activated receptor gamma (PPARg) signaling pathway (AID 743191; calls by dose curve; note: series mostly up to about 63 µM; nearly all actives have a fitted effect of over 30% in size). The gist of the method:
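GeneBLAzer PPARg UAS-bla HEK293H cells, 5 h post-plating, exposed to compounds 17 h at 37C. LiveBLAzer B/G FRET substrate added for 1 h at room temperature; beta-lactamase reporter read by fluorescence intensity.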

Sequence of Aryl hydrocarbon receptor (Homo sapiens) (P35869 whole entry, looked up): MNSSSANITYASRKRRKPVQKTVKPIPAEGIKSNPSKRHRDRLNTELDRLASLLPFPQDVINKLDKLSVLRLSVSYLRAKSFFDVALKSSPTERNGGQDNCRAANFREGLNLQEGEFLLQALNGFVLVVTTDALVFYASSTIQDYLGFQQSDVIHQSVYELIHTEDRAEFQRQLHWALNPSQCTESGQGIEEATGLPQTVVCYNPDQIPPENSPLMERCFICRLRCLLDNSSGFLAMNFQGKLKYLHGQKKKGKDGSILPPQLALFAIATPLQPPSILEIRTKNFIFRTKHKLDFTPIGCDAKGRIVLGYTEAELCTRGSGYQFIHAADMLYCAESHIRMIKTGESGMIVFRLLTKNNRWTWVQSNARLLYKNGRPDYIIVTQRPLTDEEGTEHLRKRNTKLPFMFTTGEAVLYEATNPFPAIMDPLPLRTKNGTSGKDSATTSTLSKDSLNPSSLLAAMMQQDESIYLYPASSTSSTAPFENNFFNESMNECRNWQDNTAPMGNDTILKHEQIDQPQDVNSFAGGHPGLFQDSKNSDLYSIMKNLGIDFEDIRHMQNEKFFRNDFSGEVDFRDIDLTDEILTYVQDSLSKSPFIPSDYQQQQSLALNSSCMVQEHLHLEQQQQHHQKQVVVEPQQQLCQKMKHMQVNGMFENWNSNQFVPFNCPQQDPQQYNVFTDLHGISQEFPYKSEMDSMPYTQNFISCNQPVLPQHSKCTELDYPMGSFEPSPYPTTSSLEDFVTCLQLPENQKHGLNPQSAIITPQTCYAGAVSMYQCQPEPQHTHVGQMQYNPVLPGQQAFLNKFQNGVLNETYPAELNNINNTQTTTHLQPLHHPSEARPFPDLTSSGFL

`CN(C)Cc1ccccc1`: the Potency entry in assay [1], in assay [2], in assay [4], in assay [5], in assay [6] and in [8] was “inactive” throughout. Further, the call in [3] and in assay [7] was inactive.
In the case of `O=CCCc1ccccc1`, the Potency entry in assay [1], in [2], in assay [9], in assay [5], in [6] and in assay [8] was “inactive” in each case. Further, the call in [3] and in [7] was inactive.
Take `CCCCCCCCCCCCCCCCOP(=O)([O-])OCC[N+](C)(C)C`: the Potency entry in assay [1], in assay [2], in [4], in assay [5] and in assay [6] was “inactive” each time. Further, in assay [3], the call was inactive.
As to `NCCCN1CCN(CCCN)CC1`, the Potency entry in assay [1], in assay [2], in [9], in assay [5], in [6] and in assay [8] was “inactive” in each case. The molecule was called inactive in assay [3] and in assay [7].
Turning to `CC(C)=CCCC(C)CCOC=O` (stereo unspecified), the Potency entry in assay [1] and in assay [2] was “inactive” in each case. Moreover, the outcome in [3] was inactive. In addition, the values for the Potency in assay [9] and in assay [6] were 43.6 µM (active) and 54.5 µM (active), respectively.
With `C=CCc1cc(OC)c(O)c(C(=O)NCCO)c1`, the Potency result in assay [1], in assay [2], in [4] and in assay [8] was “inactive” throughout. In addition, the call in [3] and in assay [7] was inactive.
For the molecule `CC1(O)CSC(C)(O)CS1` (stereo unspecified), the Potency entry in assay [1], in assay [2], in assay [10], in assay [9], in [6] and in assay [8] was “inactive” throughout. In addition, the molecule was classed as inactive in assay [3].
Turning to `CCCCCCC`, the Potency entry in [1], in [2], in assay [4] and in assay [5] was “inactive” throughout. Further, the molecule was called inactive in assay [3] and in [7].
As for `OCc1c2ccccc2cc2ccccc12`, the Potency entry in [1], in assay [2], in [4], in assay [9], in assay [6] and in assay [8] was “inactive” each time. The molecule was called inactive in [3] and in [7].
`CCOC(=O)[C@H](CCc1ccccc1)N[C@@H](C)C(=O)N1Cc2cc(OC)c(OC)cc2C[C@H]1C(=O)O`: the Potency entry in [1], in [10], in assay [9], in assay [6] and in assay [8] was “inactive” each time. Also, the Potency in [2] is 9.44 µM (active). For the same molecule, the molecule was classed as inactive in [3] and in [7].
Consider `CN1CCN(C2=Nc3ccccc3Oc3ccc(Cl)cc32)CC1`, for which the Potency result in [1], in [2], in assay [4], in [5], in assay [6] and in assay [8] was “inactive” in each case. In addition, the result in assay [3] and in assay [7] was inactive.
As to `CC1=C(CC(=O)O)c2cc(F)ccc2/C1=C\c1ccc(S(C)(=O)=O)cc1`, the Potency result in [1], in assay [2], in [9], in [6] and in assay [8] was “inactive” each time. Further, the molecule was called inactive in [3] and in assay [7].
Regarding `CCCNC(C)C(=O)Nc1c(C)csc1C(=O)OC` (stereo unspecified), the Potency entry in assay [1], in assay [2], in assay [4], in assay [5], in [6] and in [8] was “inactive” each time. Also, the molecule was classed as inactive in assay [3] and in assay [7].
With `OCCN(CCO)CCN(CCO)CCO`, the Potency entry in [1], in assay [2], in assay [4], in assay [6] and in [8] was “inactive” each time. The molecule was called inactive in [3] and in assay [7].
As to `CC1=C2[C@H](/C=C(\C)C(=O)O)CC[C@@H](C)[C@H]2CC1`, the Potency result in assay [1], in assay [2], in [9] and in [6] was “inactive” each time. Besides, the outcome in assay [3] and in assay [7] was inactive.
Regarding `O=c1oc2c(O)c(O)cc3c(=O)oc4c(O)c(O)cc1c4c23`, the Potency entry in [1], in assay [2], in assay [9], in [6] and in assay [8] was “inactive” throughout. Besides, the outcome in [3] and in assay [7] was inactive.
On to `C=CC(C)(O)CC/C=C(\C)CCC=C(C)C` (stereo unspecified), for which the Potency result in [1], in assay [2], in assay [4], in assay [9], in assay [6] and in [8] was “inactive” in each case. Besides, in assay [3], the molecule was called inactive.
With `OCc1ccccc1O`, the Potency result in assay [1], in assay [2], in assay [9], in [6] and in assay [8] was “inactive” each time. Also, the outcome in assay [3] and in assay [7] was inactive.
As for `COC(=O)c1ccc(OC)cc1`, the Potency result in assay [1], in assay [2], in assay [9], in assay [5], in assay [6] and in assay [8] was “inactive” throughout. The molecule was classed as inactive in assay [3] and in assay [7].
As for `O=C(CC(=O)C(F)(F)F)c1ccccc1`, the Potency entry in assay [1], in assay [2], in assay [9] and in assay [5] was “inactive” throughout. Besides, the molecule was called inactive in [3] and in [7].
With `O=C1CCC(C2CCCCC2)CC1`, the Potency entry in assay [1], in assay [2], in assay [4], in assay [6] and in assay [8] was “inactive” in each case. The molecule was called inactive in [3] and in [7].
As to `CC(C)CCCCCCc1ccc(OCCOCCO)cc1`, the Potency entry in assay [1], in assay [2], in assay [4], in [5], in assay [6] and in assay [8] was “inactive” in each case. Besides, the molecule was called inactive in assay [3] and in [7].
Turning to `CC(=O)OC(C)OC(C)=O`, the Potency entry in assay [1], in assay [2], in [4], in [5], in assay [6] and in assay [8] was “inactive” in each case. In addition, the call in assay [3] and in assay [7] was inactive.
For `NS(=O)(=O)c1cc(-c2nn[nH]n2)c(NCc2cccs2)cc1Cl`, the Potency entry in assay [1], in assay [2], in [9], in [6] and in assay [8] was “inactive” in each case. Moreover, the call in [3] was inactive. Moreover, the Potency in assay [5] is 10.6 µM (active).
